Results taken from PubChem BioAssay (NCATS).
“And” between values parts separate entries of the source, which are not always exact repeats. Equal entries are not always repeated. Results filed as inconclusive are left out. The source made the active and inactive calls. Unless noted, calls follow the shape of the dose curve; as a rule, active = well fitted curve in the direction sought with a large enough effect; inconclusive = small, poorly fitted or top-dose-only effect, or another doubt; inactive = no such curve, though single readings can be large; an effect the other way counts as inactive or inconclusive.

Experiments:
[1] = molecular target: Alpha-galactosidase A (Homo sapiens) (UniProt P06280); test: Counterscreen for Glucocerebrosidase Inhibitors: qHTS Assay for Human alpha-Galactosidase at pH 4.5 (AID 992); also: 0% is about no effect
How it was run: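 Fluorogenic 1536-well qHTS at pH 4.5 (citrate, Tween-20): 2 nM enzyme, 80 uM 4-MU-alpha-galactoside, 20 min room temperature, NaOH/glycine stop. Titration 0.7 nM to 77 uM, data normalized to no-enzyme and full-activity controls, Hill-fitted AC50.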

[2] = molecular target: alpha-glucosidase (Oryza sativa, rice) (UniProt Q653V4); test: Counterscreen for Glucocerebrosidase Inhibitors: qHTS Assay for Rice alpha-Glucosidase at pH 5.0 (AID 997);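 also: 0% = full activity with enzyme and -100% = basal without enzyme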
How it was run: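 Endpoint fluorogenic assay at pH 5.0: compounds (0.7 nM to 77 uM) titrated against 4 nM rice enzyme and 400 uM 4-MU-alpha-glucoside for 20 min at room temperature; NaOH/glycine stop, read ex 365/em 440 nm, Hill-fitted AC50.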

[3] = Validation of Assay for Modulators of Lamin A Splicing (AID 1459; active = well fitted curve in the direction sought with a large enough effect in the signal ratio; the % refers to the signal ratio;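 also: cells exposed to compound for two days before reading; 0% is about no effect; ratio rise marks activators and ratio drop marks inhibitors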)
How it was run: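 Splicing correction is reported by an EGFP-containing lamin A minigene in stably transfected S3 HeLa cells, while DsRed2 controls for viability and nonspecific signal. Cells are exposed to compounds for 48 hrs before the GFP over RFP ratio is taken.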

[4] = qHTS Assay for Lipid Storage Modulators (AID 1519; calls by dose curve; as to activity change, negative = inhibition: % is scaled to controls: 0 for no effect and ±100 for the full control effect); conditions: Drosophila S3 cells, BODIPY lipid droplet/cell ratio, laser cytometry, cells loaded with oleic acid
How it was run: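 Cells seeded at 5,000 per well were treated with compounds over a concentration series and loaded with oleic acid (400 uM, as added). Lipid droplet fluorescence (488 nm excitation, 500-530 nm channel) was read by laser-scanning cytometry and normalized to 20 uM Triacsin C.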

[5] = molecular target: DNA repair nuclease/redox regulator APEX1 (Homo sapiens) (UniProt P27695); test: qHTS Validation Assay for Inhibitors of the Human Apurinic/apyrimidinic Endonuclease 1 (APE1) (AID 1705;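 also: TAMRA fluorescence gain over two minutes as APE1 cuts a quenched THF abasic duplex; % is scaled to controls: 0 for no effect and ±100 for the full control effect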)
How it was run: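 Endonuclease activity of human APE1 is followed as dequenching when the enzyme incises a tetrahydrofuran abasic site in a short duplex labelled 5'-TAMRA/3'-BHQ-2 (50 nM final), after 15 min enzyme–compound preincubation at room temperature.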

[6] = Counterscreen for APE1 Inhibitors: Fluorescent Dye Displacement Validation Assay (AID 1707);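 also: plate controls were ThO with dsDNA and no compound for no effect and ThO without dsDNA for full effect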
How it was run: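 Counterscreen flags promiscuous DNA binders: compounds displacing ThO from duplex DNA (abasic THF site, 50 nM) reduce 540 nm emission (480 nm excitation). ThO 250 nM final; Tris-HCl pH 7.5 with NaCl, MgCl2 and Tween-20.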

[7] = molecular target: Endonuclease 4 (Escherichia coli (strain K12)) (UniProt P0A6C1); test: Counterscreen for APE1 Inhibitors: qHTS Validation Assay for Inhibitors of Endonuclease IV (AID 1708); also: % is scaled to controls: 0 for no effect and ±100 for the full control effect
How it was run: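 The reaction buffer contained 50 mM Tris-HCl pH 7.5, 50 mM NaCl, 2 mM MgCl2, 1 mM DTT and 0.01% Tween-20. Incision of a 50 nM fluorophore/quencher THF substrate by 2 nM enzyme was measured kinetically.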

[8] = qHTS for differential inhibitors of proliferation of Plasmodium falciparum line 7G8 (AID 1815);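 also: parasite growth measured after three days of incubation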; also: potency is read from the fitted curve at half-maximal effect;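 as to activity change, negative = inhibition: plate controls were vehicle wells for no effect and reference inhibitor wells for full effect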
[9] = qHTS for differential inhibitors of proliferation of Plasmodium falciparum line GB4 (AID 1816); conditions: Potency: Plasmodium falciparum GB4 proliferation inhibition;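 also: parasite growth measured after 72 h incubation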; also: potency is read from the fitted curve at half-maximal effect;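 as to activity change, negative = inhibition: 0% = vehicle DMSO and -100% = reference inhibitor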
[10] = qHTS for differential inhibitors of proliferation of Plasmodium falciparum line 3D7 (AID 1876); also: potency is read from the fitted curve at half-maximal effect
[11] = qHTS for differential inhibitors of proliferation of Plasmodium falciparum line D10 (AID 1877);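 also: parasites grown with compound for 72 h before DNA staining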; also: potency is read from the fitted curve at half-maximal effect;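 as to activity change, negative = inhibition: plate controls were vehicle wells for no effect and reference inhibitor wells for full effect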
[12] = qHTS for differential inhibitors of proliferation of Plasmodium falciparum line Dd2 (AID 1882); conditions: Potency: Plasmodium falciparum Dd2 proliferation inhibition; also: nearly all actives have a fitted effect of over 65% in size; also: potency is read from the fitted curve at half-maximal effect;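 as to activity change, negative = inhibition: compound exposure of 72 h on infected erythrocytes; plate controls were DMSO vehicle for no effect and 0.29 µM artemisinin for full effect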
How it was run: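 RBC culture, 0.3% parasitemia / 2.5% Hct final; cpd added by pin tool in DMSO; 72 h, 37 C, 5% CO2; lysis buffer + SYBR Green I, o/n RT dark; FI 485/535; norm. to artemisinin 0.29 uM and DMSO.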

[13] = qHTS for differential inhibitors of proliferation of Plasmodium falciparum line W2 (AID 1883); conditions: Potency: Plasmodium falciparum W2 proliferation inhibition;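 also: parasites grown with compound for 72 h before lysis and staining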; also: potency is read from the fitted curve at half-maximal effect;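 as to activity change, negative = inhibition: 0% = vehicle wells and -100% = control inhibitor wells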
[14] = qHTS for differential inhibitors of proliferation of Plasmodium falciparum line HB3 (AID 1886); conditions: Potency: Plasmodium falciparum HB3 proliferation inhibition;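 also: parasites grown with compound for 72 h before SYBR Green readout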; also: potency is read from the fitted curve at half-maximal effect;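 as to activity change, negative = inhibition: plate controls were vehicle for no effect and reference inhibitor for full effect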
[15] = Cell Viability - LYMP2-020 (AID 986);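 also: plate controls were DMSO only for no effect and tetraoctylammonium bromide at 92 µM for full effect; nearly all actives have a fitted effect of over 55% in size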
How it was run: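 qHTS, 2500 cells/well; 5 hr then 24 hr compound exposure, 37 C; CellTiter-Glo luminescence after 30 min RT; ATP decrease taken as cytotoxicity; AC50 via Hill equation; tetraoctylammonium bromide positive control.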

[16] = Cell Viability - LYMP2-022 (AID 987);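 also: 0% = DMSO alone and full effect = tetraoctylammonium bromide at 92 µM; nearly all actives have a fitted effect of over 55% in size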
How it was run: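 Luminescent ATP read-out (CellTiter-Glo, 30 min, RT) after 24 hr, 37 C compound exposure of 2500 human lymphoblastoid cells/well in complete medium. Cytotoxicity taken as concentration-dependent ATP loss; AC50 from standard Hill equation.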

[17] = Cell Viability - LYMP2-024 (AID 988);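 also: plate controls were DMSO only for no effect and 92 µM tetraoctylammonium bromide for full effect; nearly all actives have a fitted effect of over 60% in size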
How it was run: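 ATP-based luminescence (CellTiter-Glo, 30 min RT) after 24 h compound exposure at 37 C of 2500 lymphoblastoid cells/well; decrease in ATP taken as cytotoxicity. qHTS concentration-response fitted to standard Hill equation for AC50.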

[18] = Cell Viability - LYMP2-026 (AID 989); also: % is scaled to controls: 0 for no effect and ±100 for the full control effect; nearly all actives have a fitted effect of over 50% in size
How it was run: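 qHTS cytotoxicity: 2500 cells/well, 5 hr 37 C, compound 24 hr 37 C, CellTiter-Glo 30 min RT, luminescence. Tetraoctylammonium bromide positive control. AC50 via standard Hill fit.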

[19] = Cell Viability - LYMP1-002 - Assay at 24 hr (AID 993); also: % is scaled to controls: 0 for no effect and ±100 for the full control effect
How it was run: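 CellTiter-Glo luminescence (intracellular ATP) after 24 h compound exposure, 37 C, in LYMP1-002 human lymphoblastoid cells; decreased ATP taken as cytotoxicity. AC50 from standard Hill fit of concentration-response curves.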

[20] = Cell Viability - LYMP1-002 - Assay at 40 hr (AID 994);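 also: 0% = DMSO only and full inhibition = 92 µM tetraoctylammonium bromide; nearly all actives have a fitted effect of over 60% in size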
How it was run: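 qHTS cytotoxicity; 2500 cells/well, 5 hr 37 C settle, compound 40 hr 37 C. CellTiter-Glo, 30 min RT, luminescence (ATP). Concentration-response, Hill fit → AC50. Pos. ctrl tetraoctylammonium bromide.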

[21] = measured here: cell count channel max response
[22] = measured here: lipid channel max response

Alpha-galactosidase A (Homo sapiens), sequence (P06280 whole entry, looked up): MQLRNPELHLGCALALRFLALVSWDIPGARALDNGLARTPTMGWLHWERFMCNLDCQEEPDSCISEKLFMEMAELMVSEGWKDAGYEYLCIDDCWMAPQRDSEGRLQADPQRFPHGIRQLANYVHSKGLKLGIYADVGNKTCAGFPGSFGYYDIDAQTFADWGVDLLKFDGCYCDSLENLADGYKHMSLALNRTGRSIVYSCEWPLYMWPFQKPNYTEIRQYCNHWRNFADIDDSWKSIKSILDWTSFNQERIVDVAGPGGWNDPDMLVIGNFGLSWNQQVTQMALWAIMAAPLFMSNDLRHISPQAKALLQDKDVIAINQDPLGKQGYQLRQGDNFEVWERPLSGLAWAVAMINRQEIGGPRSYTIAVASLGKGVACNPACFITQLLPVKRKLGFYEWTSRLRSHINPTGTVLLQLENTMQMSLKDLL
DNA repair nuclease/redox regulator APEX1 (Homo sapiens), sequence (P27695 whole entry, looked up): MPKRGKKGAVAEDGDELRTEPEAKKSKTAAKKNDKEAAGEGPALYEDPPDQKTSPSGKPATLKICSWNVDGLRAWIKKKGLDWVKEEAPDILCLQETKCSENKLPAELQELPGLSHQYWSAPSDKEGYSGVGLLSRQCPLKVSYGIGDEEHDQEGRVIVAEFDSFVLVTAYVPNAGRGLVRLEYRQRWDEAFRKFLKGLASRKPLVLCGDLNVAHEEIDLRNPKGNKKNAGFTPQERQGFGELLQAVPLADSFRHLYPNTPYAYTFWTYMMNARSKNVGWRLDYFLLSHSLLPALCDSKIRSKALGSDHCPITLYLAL

N=c1nc(N2CCCCC2)cc(N)n1O
-1.22% and 19% and 16.9%: max response [4, 21]
inactive: outcome [1] | outcome [2] | outcome [3] | activity change, negative = inhibition ([4]; at 25.7 µM (top of the series)) 0.0649% | activity change, negative = inhibition ([4]; at 57.5 µM (top of the series)) 3.81% and 8.57% | outcome [5] | outcome [6] | outcome [7] | Potency [8] | Potency [9] | Potency [10] | Potency [11] | Potency [12] | Potency [13] | Potency [14]
1.34% and 23.5% and 29.3%: max response [4, 22]

O=C(O)COCCN1CCN(C(c2ccccc2)c2ccc(Cl)cc2)CC1 (stereo not given)
4.08%: max response [4, 21]
13.6%: max response [4, 22]
inactive: activity change, negative = inhibition ([4]; at 57.5 µM (top of the series)) 5.98%

COc1ccc2nc(S(=O)Cc3ncc(C)c(OC)c3C)[nH]c2c1 (stereo not given)
1.74%: max response [4, 22]
inactive: activity change, negative = inhibition ([4]; at 25.7 µM (top of the series)) -4.82%
6.97%: max response [4, 21]

CC(C)NCC(O)COc1ccc(COCCOC(C)C)cc1 (stereo not given)
inactive: outcome [1] | outcome [2] | outcome [6] | outcome [7] | Potency [10] | Potency [11] | Potency [12] | Potency [14]

Cc1cn[nH]c1
inactive: outcome [1] | outcome [2] | outcome [6] | outcome [7] | Potency [8] | Potency [9] | Potency [10] | Potency [11] | Potency [12] | Potency [13] | Potency [14]

CCOC(=O)C1=C[C@@]2(CC)CCCN3CCc4c(n1c1ccccc41)[C@H]32
-14.2%: max response [4, 21]
-15.3%: max response [4, 22]
inactive: outcome [1] | outcome [2] | activity change, negative = inhibition ([4]; at 25.7 µM (top of the series)) -1.77%

CC(C)C[C@H](NC(=O)[C@@H](O)[C@H](N)Cc1ccccc1)C(=O)O
-0.689%: max response [4, 22]
-1.56%: max response [4, 21]
active: Potency [8] 2.51 µM | Potency [9] 2.51 µM | Potency [10] 0.631 µM | Potency [11] 2.82 µM | Potency [12] 2.24 µM | Potency [13] 1 µM | Potency [14] 3.55 µM
inactive: activity change, negative = inhibition ([4]; at 57.5 µM (top of the series)) -0.597% | outcome [6] | outcome [7]

Oc1ccc(C2CNCCc3c2cc(O)c(O)c3Cl)cc1 (stereo not given)
inactive: outcome [5] | outcome [6] | outcome [7] | Potency [12]
active: Potency [9] 10 µM | Potency [10] 10 µM | Potency [11] 11.2 µM | Potency [13] 10 µM | Potency [14] 11.2 µM

CC(C)(C)NCC(O)c1ccc(O)c(CO)c1 (stereo not given)
15.4% and -7.47%: max response [4, 22]
11.9% and -13.2%: max response [4, 21]
inactive: activity change, negative = inhibition ([4]; at 57.5 µM (top of the series)) 0.332% and 5.35% | outcome [5] | outcome [6] | outcome [7]

NC(=O)c1cnccn1
inactive: outcome [15] | outcome [16] | outcome [17] | outcome [18] | outcome [1] | outcome [19] | outcome [20] | outcome [2] | activity change, negative = inhibition ([4]; at 57.5 µM (top of the series)) 8.38% | outcome [5] | outcome [6] | outcome [7] | Potency [8] | Potency [9] | Potency [10] | Potency [11] | Potency [12] | Potency [13] | Potency [14]
23.4%: max response [4, 22]
10.7%: max response [4, 21]
